Records with an inconclusive call do not appear. A number with no mark means an inactive call. Active and inactive are the calls of the source. Calls come from the whole dose curve; as a rule, active = well fitted inhibition curve with a large enough effect; inconclusive = small, poorly fitted or top-dose-only effect; inactive = flat fitted curve, though single readings scatter.

The subject of assay [1] is NIH3T3. Kind of assay: Cytotoxic Profiling of Annotated Libraries Using Quantitative High-Throughput Screening (AID 1296008). The note with it: Five cell lines viability, CellTiter-Glo ATP luminescence, 48-72 h; max response: stronger effect = lower value. In outline: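 Cells exposed to compounds for 48 or 72 hr at 37 degrees Celsius. Viability read as ATP-coupled luminescence with CellTiter-Glo after 10 min at room temperature.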
In general terms: ATP-based viability assays read luminescence as a measure of living cells.

In another assay the test system is HACAT. Put plainly: qHTS assay to identify novel small-molecules to repurpose for Merkel cell carcinoma treatment (AID 1296009). The note with it: MCC and control cell lines, CellTiter-Glo viability, 72 h; at 44.8 µM (top of the series) unless noted. Put shortly:
(§1)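 Dose-response viability screen; 72 hr exposure at 37 degree celsius; CellTiter-Glo added, 10 min room temperature, luminescence read; RLUs scaled between no-cell and DMSO wells.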

In another assay the test system is HEK293T. The assay is described as above. The note with it: MCC and control cell lines, CellTiter-Glo viability, 72 h; at 44.8 µM (top of the series) unless noted. In outline: as §1
Another assay has as its system MCC-13. The assay is described as above. The following applies: MCC and control cell lines, CellTiter-Glo viability, 72 h; series mostly up to 46 µM. In outline:
as §1

In another assay the test system is MCC-26. The description is as above. The following applies: MCC and control cell lines, CellTiter-Glo viability, 72 h; series mostly up to 46 µM. Put shortly:
as §1

A further assay deals with MKL-1. The assay is described as above. The following applies: MCC and control cell lines, CellTiter-Glo viability, 72 h; series mostly up to 46 µM. Put shortly:
as §1

The next assay relates to MKL-2. Described as above. The note with it: MCC and control cell lines, CellTiter-Glo viability, 72 h; series mostly up to 46 µM. Put shortly:
as §1

The test system of assay [2] is NIH3T3. The description is as above. The note with it: MCC and control cell lines, CellTiter-Glo viability, 72 h; at 44.8 µM (top of the series) unless noted. Put shortly: as §1
The test system of the next assay is UISO. Described as above. The note with it: MCC and control cell lines, CellTiter-Glo viability, 72 h; series mostly up to 46 µM. Put shortly: as §1
% is set by controls: 0 for no effect and ±100 for the full control effect; potency is the fitted concentration of half-maximal effect.
Note: nearly all actives have a fitted effect of over 60% in size.

With `c1cc2c(cc1[C@H]1OC[C@H]3[C@H]1CO[C@H]3c1ccc3c(c1)OCO3)OCO2`, the compound was called inactive with NIH3T3 [1], with HACAT, in the assay on HEK293T and with NIH3T3 [2]. The Potency entry in the assay with MCC-13, in the assay on MCC-26, with MKL-1, with MKL-2 and with UISO was “inactive” each time.
Turning to `O=C(Oc1ccc([N+](=O)[O-])cc1)N1CCC(C(O)(c2ccc3c(c2)OCO3)c2ccc3c(c2)OCO3)CC1`, the compound was called inactive in the assay on NIH3T3 [1], in the assay on HACAT and in the assay on NIH3T3 [2]. The Potency entry in the assay on MCC-13, in the assay with MCC-26, in the assay on MKL-1, in the assay with MKL-2 and in the assay with UISO was “inactive” throughout.
For the compound `CC(=O)NCCc1c[nH]c2ccccc12`, the compound was called inactive in the assay on NIH3T3 [1]. Besides, the outcome in the assay with HACAT and in the assay with NIH3T3 [2] was “inactive [at 92 µM]” throughout.
As for `CSCC[C@@H](NC(=O)[C@@H](Cc1ccccc1)NC(=O)CNC(=O)CNC(=O)[C@@H](N)Cc1ccc(O)cc1)C(=O)O`, the max response in the assay on NIH3T3 [1] is 2.68%. Also, the compound was classed as inactive in the assay with HACAT. The Potency result in the assay with MCC-13, with MCC-26, with MKL-1, in the assay with MKL-2 and in the assay on UISO was “inactive” throughout.
In the case of `NC1=NC(=O)N2CC12` (stereo unspecified), the compound was classed as inactive with NIH3T3 [1], in the assay with HACAT and in the assay with NIH3T3 [2]. Besides, the Potency entry in the assay with MCC-13, in the assay with MCC-26 and with MKL-1 was “inactive” each time.
`COc1ccc(C(=O)c2c(C)n(CCN3CCOCC3)c3cc(I)ccc23)cc1`: the outcome in the assay with NIH3T3 [1], in the assay with HACAT and with NIH3T3 [2] was inactive. The Potency result in the assay on MCC-13 and in the assay on MCC-26 was “inactive” each time. Besides, the Potency in the assay on MKL-2 was 1.48 µM (active).
For `CCOP(=O)(NC(C)C)Oc1ccc(SC)c(C)c1` (stereo unspecified), the max response in the assay with NIH3T3 [1] is -4.93%. Further, the outcome in the assay with HACAT was “inactive [at 92 µM]”. The Potency entry in the assay on MCC-13, in the assay with MCC-26, with MKL-1, with MKL-2 and with UISO was “inactive” each time.
For the compound `CCCCC(CC)COC(=O)c1ccccc1C(=O)OCC(CC)CCCC` (stereo unspecified), in the assay with NIH3T3 [1], the max response was -8.2%. In addition, the outcome in the assay with HACAT and in the assay with HEK293T was “inactive [at 92 µM]” each time. Besides, the Potency result in the assay on MCC-13, in the assay with MCC-26, with MKL-1, with MKL-2 and in the assay with UISO was “inactive” each time.
For the compound `C1=C2CCCN[C@H]2[C@@H]2C[C@H]1[C@@H]1CCCCN1C2`, the call with NIH3T3 [1], with HACAT and in the assay on NIH3T3 [2] was inactive. In addition, the Potency result in the assay with MCC-13, with MCC-26, in the assay on MKL-1, in the assay with MKL-2 and in the assay with UISO was “inactive” each time.
In the case of `C#C[C@]1(O)C=C[C@@H]2[C@@H]3CCC4=CC(=O)CC[C@@H]4[C@H]3CC[C@@]21CC`, the max response with NIH3T3 [1] was -5.86%. Moreover, in the assay with HACAT, the outcome was inactive. Besides, the Potency entry in the assay on MCC-13, in the assay with MCC-26, with MKL-1, with MKL-2 and with UISO was “inactive” throughout.
Consider `O=C(O)COc1ccccc1`, for which the max response in the assay on NIH3T3 [1] is -0.908%. Besides, the outcome with HACAT was inactive. The Potency entry with MCC-13, in the assay on MCC-26, in the assay on MKL-1, in the assay on MKL-2 and in the assay with UISO was “inactive” each time.
For `CCC(=O)OC1CCC2C3CCC4=CC(=O)CC[C@@]4(C)C3CC[C@]12C` (stereo partly specified), in the assay with NIH3T3 [1], the max response is 4.81%. The result with HACAT and in the assay on HEK293T was inactive. The Potency entry in the assay with MCC-13, with MCC-26, in the assay on MKL-1, in the assay on MKL-2 and in the assay on UISO was “inactive” throughout.
Turning to `COc1nn(CSP(=S)(OC)OC)c(=O)s1`, in the assay with NIH3T3 [1], the max response is -0.106%. In addition, the outcome in the assay with HACAT was “inactive [at 92 µM]”. Besides, the figures for the Potency in the assay with MKL-1, with MKL-2 and with UISO were 24.3 µM (active), 24.3 µM (active) and 38.6 µM (active), respectively.
For the compound `O=C1C=CC[C@@H]2[C@H]3CCCN4CCC[C@@H](CN12)[C@@H]34`, the outcome in the assay with NIH3T3 [1], in the assay on HEK293T and in the assay on NIH3T3 [2] was inactive. In addition, the Potency result in the assay on MCC-13, with MCC-26, in the assay with MKL-1, with MKL-2 and with UISO was “inactive” throughout.
In the case of `Cc1nc(-c2ccc(-c3ccc(C(=O)N4CCc5cc6c(cc54)C4(CCN(C)CC4)CO6)cc3)c(C)c2)no1`, the max response in the assay with NIH3T3 [1] is 1.47%. Further, the compound was called inactive with HACAT. Further, the Potency entry with MCC-13, with MKL-1, with MKL-2 and in the assay on UISO was “inactive” in each case.
With `CN[C@@H](C)[C@H](O)c1ccccc1`, the max response in the assay with NIH3T3 [1] is -5.73%. Also, the result with HEK293T was inactive. In addition, the Potency entry in the assay with MCC-13, in the assay with MCC-26, in the assay on MKL-1, with MKL-2 and in the assay with UISO was “inactive” in each case.
Consider `O=C(N[C@@H](COc1ccc2[nH]c(=O)[nH]c2c1)c1ccccc1)c1cccn(Cc2ccc(F)c(F)c2)c1=O`, for which the max response in the assay on NIH3T3 [1] was -25.3%. Moreover, the Potency entry with MCC-13, in the assay on MCC-26, with MKL-1, in the assay on MKL-2 and in the assay with UISO was “inactive” in each case.
Take `CS(=O)(=O)c1ccc(C(=O)C2C(=O)CCCC2=O)c([N+](=O)[O-])c1`: the max response in the assay on NIH3T3 [1] is 4.33%. Moreover, the Potency entry with MCC-13, in the assay on MCC-26, in the assay on MKL-1, with MKL-2 and with UISO was “inactive” in each case.
In the case of `CC=C(C)C(=O)O[C@H]1C(C)=C2[C@@H]3OC(=O)[C@@](C)(O)[C@@]3(O)[C@@H](OC(=O)CCC)C[C@](C)(OC(C)=O)[C@@H]2[C@@H]1OC(=O)CCCCCCC`, the Potency with NIH3T3 [1] was 18.7 nM (active); with MCC-13, 1.87 µM (active); with MCC-26, 1.32 µM (active); in the assay on MKL-1 it was 11.8 µM (active); in the assay with MKL-2 it was 3.72 µM (active); in the assay with UISO, 0.235 µM (active).
Consider `O=[N+]([O-])/N=C1\NCCN1Cc1ccc(Cl)nc1`, for which, in the assay with NIH3T3 [1], the max response is -2.1%. Moreover, the result in the assay on HEK293T was inactive. For the same compound, the Potency result in the assay on MCC-13, with MCC-26, in the assay with MKL-1, in the assay on MKL-2 and with UISO was “inactive” each time.
On to `CC(C)[C@]12O[C@@H]1[C@@H]1O[C@]13[C@]1(O[C@H]1C[C@@H]1C4=C(CC[C@@]13C)C(=O)OC4)[C@H]2O`, for which the max response in the assay with NIH3T3 [1] is -117%. Further, the Potency result in the assay with MCC-13, with MCC-26, in the assay on MKL-1, in the assay on MKL-2 and in the assay on UISO was “inactive” throughout.
As for `C[C@]12CC[C@@H]3[C@@H](CCC4=CC(=O)CC[C@@H]43)[C@@H]1CC[C@@H]2OC(=O)CCc1ccccc1`, the max response in the assay with NIH3T3 [1] is -6.38%. The call with HEK293T was inactive. Also, the Potency result in the assay on MCC-13, with MCC-26, in the assay on MKL-1, with MKL-2 and in the assay on UISO was “inactive” in each case.
`C=C[C@@H]1CN2CCC1C[C@@H]2[C@@H](O)c1ccnc2ccccc12` (stereo partly specified): in the assay with NIH3T3 [1], the max response is -16.7%. Besides, the Potency result in the assay on MCC-13, with MCC-26, in the assay on MKL-1 and in the assay on MKL-2 was “inactive” throughout.
As for `Nc1ccc(Sc2ccc(N)cc2)cc1`, the max response with NIH3T3 [1] is -12.3%. In addition, the Potency result in the assay on MCC-13, with MCC-26, in the assay with MKL-1, with MKL-2 and with UISO was “inactive” in each case.
For the compound `O=C(Nc1ccccc1-c1ccc(Cl)cc1)c1cccnc1Cl`, the result in the assay on NIH3T3 [1] was inactive. Besides, the Potency result with MCC-13, with MCC-26, in the assay on MKL-1, with MKL-2 and with UISO was “inactive” in each case. In addition, the outcome with NIH3T3 [2] was “inactive [at 92 µM]”.
